Inconclusive results are not listed. A call without a number means that no potency is given here. Active and inactive are the calls of the source. Calls come from the whole dose curve; as a rule, active = well fitted curve in the direction sought with a large enough effect; inconclusive = small, poorly fitted or top-dose-only effect, or another doubt; inactive = no such curve, though single readings can be large; an effect the other way counts as inactive or inconclusive.
Assays:
[1] = Confirmation and Secondary Assay for Modulators of Hemoglobin Beta Chain Splicing at IVS2 654 locus (AID 910); conditions: HeLa EGFP-654 splicing reporter, GFP fluorescence, 48 h; series mostly up to 46.1 µM;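 note: per-well total GFP intensity by laser scanning cytometry after 2-day treatment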
In short: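 HeLa cells stably carrying EGFP interrupted by mutant beta-globin IVS2-654 intron (CMV-driven) were treated with compound for 2 days at 37C; corrected splicing was scored as total peak GFP intensity per well (488 nm excitation, 500-520 nm emission).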

[2] = qHTS Assay for Identification of Small Molecule Agonists for Thrombopoietin (TPO) Signaling Pathway (AID 917); conditions: TPO signaling pathway reporter cells, agonist qHTS; series mostly up to 38.5 µM
In short: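 Stimulation at the TPO EC50 (26 pM final) was used to detect activators. Ba/F3 mouse cells bearing human TPO receptor and a luciferase reporter under the Glycoprotein IIb promoter were exposed to compounds for 24 hrs at 37 C.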

[3] = Confirmation and Secondary Assay for Modulators of Hemoglobin Beta Chain Splicing at IVS2 705 locus (AID 930); conditions: HeLa EGFP-705 splicing reporter, GFP fluorescence, 48 h; series mostly up to 46.1 µM;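 note: HeLa cells stably expressing the EGFP-705 splicing reporter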
In short: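 Restored EGFP fluorescence after 2-day compound exposure reports splicing correction in IVS2-705 EGFP reporter HeLa cells; positive control was 500 nM splice-blocking PNA oligo. Signal measured as well total peak GFP intensity (488 nm excitation).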

[4] = biological target: Muscarinic acetylcholine receptor M1 (Rattus norvegicus) (UniProt P08482); test: qHTS Assay for Antagonists of Acetylcholine Muscarinic M1 Receptor: Kinetic Measurement of Intracellular Calcium Response (AID 943); conditions: M1-expressing cells, kinetic intracellular calcium fluorescence; series mostly up to 35.3 µM;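 note: Fluo-4 calcium signal as peak divided by basal fluorescence over 4 min; nearly all actives have a fitted effect of over 75% in size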
Chain of Muscarinic acetylcholine receptor M1 (Rattus norvegicus) (P08482 whole entry, looked up): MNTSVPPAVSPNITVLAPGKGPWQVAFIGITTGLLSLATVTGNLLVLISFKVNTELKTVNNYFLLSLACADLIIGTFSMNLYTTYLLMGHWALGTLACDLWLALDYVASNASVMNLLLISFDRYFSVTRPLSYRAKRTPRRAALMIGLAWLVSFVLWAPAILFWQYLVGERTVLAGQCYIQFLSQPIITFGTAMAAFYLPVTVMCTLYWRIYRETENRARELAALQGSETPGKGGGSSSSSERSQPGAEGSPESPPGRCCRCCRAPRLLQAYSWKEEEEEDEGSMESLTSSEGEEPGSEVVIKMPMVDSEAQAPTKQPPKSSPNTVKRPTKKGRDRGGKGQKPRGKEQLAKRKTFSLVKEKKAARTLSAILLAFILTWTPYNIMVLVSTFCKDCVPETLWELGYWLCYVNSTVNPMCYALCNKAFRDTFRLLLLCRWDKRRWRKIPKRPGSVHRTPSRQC
In short: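 Read-out: peak over basal Fluo-4 fluorescence, kinetic at 1 Hz for 4 min after EC80 carbachol (100 nM final). Rat M1-CHO cells, dye loaded 1 h at 37C, compound added 10 min before agonist.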

[5] = biological target: Muscarinic acetylcholine receptor M1 (Rattus norvegicus) (UniProt P08482); test: qHTS Assay for Antagonists of Acetylcholine Muscarinic M1 Receptor: Measurement of IP-One Response (AID 944); conditions: CHO-M1 cells, IP-One HTRF, antagonist mode; series mostly up to 46.1 µM; note: nearly all actives have a fitted effect of over 75% in size
In short: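 Read-out: HTRF competition between d2-IP1 and Eu-cryptate anti-IP1 antibody, emission 620 and 665 nm. Stimulus was carbachol, EC80 (200 nM), for 30 min in M1-CHO cells (rat receptor), after 10 min compound pre-treatment.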

[6] = Cell Viability - LYMP2-001 (AID 921); conditions: LYMP2-001 lymphoblastoid cell viability; series mostly up to 92.2 µM; note: potency is the fitted concentration of half-maximal effect; nearly all actives have a fitted effect of over 70% in size
In short: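 Human lymphoblastoid LYMP2-001 cells, 2500 per well, in complete medium, treated 24 h at 37 C. Viability from cellular ATP by CellTiter-Glo luminescence; AC50 from Hill-equation fits of qHTS concentration-response.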

[7] = MultiTox-Fluor Cytotoxicity Assay - LYMP1-001 - Dead Cells (AID 946); conditions: LYMP1-001 lymphoblastoid cells, dead-cell protease fluorescence; series mostly up to 92.2 µM;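 note: potency is the fitted concentration of half-maximal effect; cells exposed to compound for 16 h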
In short: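 LYMP1-001 lymphoblastoid cells (2500/well) treated 16 h at 37 C. Dead-cell protease cleavage of bis-AAF-R110 read at Ex/Em 485/520. Normalized to DMSO and 15 uM tetraoctylammonium bromide; AC50 from Hill fits.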

[8] = qHTS Assay for Identification of Small Molecule Antagonists for Thrombopoietin (TPO) Signaling Pathway (AID 918); conditions: TPO-dependent cell signaling reporter, antagonist mode; note: potency is the fitted concentration of half-maximal effect; nearly all actives have a fitted effect of over 60% in size
In short: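 Luminescence read-out: GPIIb-promoter luciferase in Ba/F3 cells carrying human TPO receptor. Compounds added with 26 pM TPO (EC50), 24 hrs, 37 C, 5% CO2; cells deprived of IL-3 overnight beforehand. Inhibition of signal scored.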

With `NN=C(N)N` as the molecule, how does the outcome [1] read?
Its outcome is “inactive”.

And the outcome [2]?
Its outcome is “inactive”.

What about the outcome [3] of the same molecule?
Its outcome is “inactive”.

What about the Potency [4] of the same molecule?
The Potency was “inactive”.

What about the Potency [5] of the same molecule?
The Potency was “inactive”.

With `Oc1cccc2cccnc12` as the molecule, how does the outcome [1] read?
Its outcome is “inactive”.

What about the Potency [6] of the same molecule?
Its Potency is 6.31 µM (active).

And the outcome [3]?
Its outcome is “inactive”.

What about the Potency [7] of the same molecule?
Its Potency is 39.8 µM (active).

For `Cc1cccc(C)c1NC1=NCCCS1`, which outcome [1] is on record?
Its outcome is “inactive”.

What about the outcome [2] of the same molecule?
The outcome was “inactive”.

And the outcome [3]?
Its outcome is “inactive”.

What does the source list for `CC[N+]1(C)CCCC(OC(=O)C(O)(c2ccccc2)c2ccccc2)C1` (configuration not stated)?
outcome [1]: inactive; outcome [3]: inactive

Which results are given for `NCCc1cc(O)c(O)cc1O`?
outcome [1]: inactive; outcome [3]: inactive

What does the source list for `CC(C)=CC1C(C(=O)OCc2cccc(Oc3ccccc3)c2)C1(C)C` (configuration not stated)?
outcome [1]: inactive; outcome [3]: inactive

For `CC(CCc1ccccc1)NC(C)C(O)c1ccc(O)cc1` (configuration not stated), which outcome [1] is on record?
The outcome was “inactive”.

And the outcome [3]?
The outcome was “inactive”.

Which outcome [1] does the source give for `CC(C)CC(N(C)C)C1(c2ccc(Cl)cc2)CCC1` (configuration not stated) here?
The outcome was “inactive”.

And the outcome [3]?
The outcome was “inactive”.

Which outcome [1] does the source give for `CCC(COC(=O)c1cc(OC)c(OC)c(OC)c1)(c1ccccc1)N(C)C` (configuration not stated) here?
The outcome was “inactive”.

And the outcome [3]?
Its outcome is “inactive”.

For `CC(C)(C)NCC(O)c1cc(Cl)c(N)c(Cl)c1` (configuration not stated), which outcome [1] is on record?
The outcome was “inactive”.

And the outcome [3]?
The outcome was “inactive”.

For `Clc1ccc(COC(Cn2ccnc2)c2ccc(Cl)cc2Cl)cc1` (configuration not stated), which outcome [1] is on record?
The outcome was “inactive”.

What about the outcome [3] of the same molecule?
Its outcome is “inactive”.

Which outcome [1] does the source give for `Nc1ccncc1` here?
The outcome was “inactive”.

And the outcome [2]?
The outcome was “inactive”.

What about the outcome [3] of the same molecule?
Its outcome is “inactive”.

And the Potency [4]?
Its Potency is “inactive”.

What about the Potency [5] of the same molecule?
Its Potency is “inactive”.

Which outcome [1] does the source give for `CCC1(C2=NCCN2)Cc2ccccc2O1` (configuration not stated) here?
The outcome was “inactive”.

What about the outcome [3] of the same molecule?
Its outcome is “inactive”.

For `Cc1ccc(-c2nc3ccc(C)cn3c2CC(=O)N(C)C)cc1`, which outcome [1] is on record?
The outcome was “inactive”.

What about the outcome [3] of the same molecule?
The outcome was “inactive”.

Which outcome [1] does the source give for `COc1ccc(Cc2nccc3cc(OC)c(OC)cc23)cc1OC` here?
Its outcome is “inactive”.

What about the Potency [8] of the same molecule?
Its Potency is 12.6 µM (active).

And the outcome [3]?
The outcome was “inactive”.

Which outcome [1] does the source give for `O=c1[nH]c2ccccc2n1C1CCN(CCCC(c2ccc(F)cc2)c2ccc(F)cc2)CC1` here?
The outcome was “inactive”.

And the Potency [8]?
The Potency was 10 µM (active).

And the outcome [3]?
The outcome was “inactive”.

With `Cc1ncc(CNC(=O)N(CCCl)N=O)c(N)n1` as the molecule, how does the outcome [1] read?
Its outcome is “inactive”.

And the outcome [2]?
Its outcome is “inactive”.

And the outcome [3]?
The outcome was “inactive”.

And the Potency [5]?
Its Potency is “inactive”.
